# Data taken from PubChem BioAssay (NCATS).
# Records with an inconclusive call do not appear. Calls of active or inactive are those of the source. Unless noted, calls follow the shape of the dose curve; as a rule, active = well fitted curve in the direction sought with a large enough effect; inconclusive = small, poorly fitted or top-dose-only effect, or another doubt; inactive = no such curve, though single readings can be large; an effect the other way counts as inactive or inconclusive.
# Tests used:
# [1] = OV-KATE Cancer Cell Toxicity qHTS against the NCATS CANVASS Library (AID 1347345)
# Outline: (§1)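 Cells were seeded at 1000 per well, allowed 4 h at 37 degrees C/5% CO2, then pin-treated with an 11-point compound series. After 72 h, viability was read as CellTiter-Glo luminescence following 15min at room temperature.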
# [2] = HPAF-II Cancer Cell Toxicity qHTS against the NCATS CANVASS Library (AID 1347346)
# Outline: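 Using 1000 HPAF-II cells per well, we titrated compounds over 11 concentrations for 72 h at 37 degrees C/5% CO2, with bortezomib as control. Cell survival was quantified by CellTiter-Glo luminescence.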
# [3] = Panc-1005 Cancer Cell Toxicity qHTS against the NCATS CANVASS Library (AID 1347349)
# Outline: as §1
# [4] = SW1088 Cancer Cell Toxicity qHTS against the NCATS CANVASS Library (AID 1347350)
# Outline: as §1
# [5] = U-118MG Cancer Cell Toxicity qHTS against the NCATS CANVASS Library (AID 1347351)
# Outline: as §1
# [6] = COV-362 Cancer Cell Toxicity qHTS against the NCATS CANVASS Library (AID 1347352)
# Outline: (§2)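 Using an ATP-based luminescent reagent after three days of treatment, toxicity is scored across an eleven-concentration range in wells holding 1000 cells each.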
# [7] = A2780 Cisplatin Sensitive Ovarian Cancer Cell Toxicity qHTS against the NCATS CANVASS Library (AID 1347353)
# Outline: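 Quantitative HTS format: eleven compound concentrations applied to pre-seeded cells, 72 h incubation at 37 °C, then ATP detection by luminescence.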
# [8] = HEK-293 Cancer Cell Toxicity qHTS against the NCATS CANVASS Library (AID 1347355)
# Outline: as §2
# [9] = HPAF-II 24hr Apoptosis Induction qHTS against the NCATS CANVASS Library (AID 1347356)
# Outline: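 Using an 11-point qHTS format, HPAF-II cells in DMEM/10% FBS received compounds for 24 h; doxorubicin titration as control. Caspase-3/7 activity quantified by DEVD-luciferase luminescence.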
# [10] = HEK293 18hr Apoptosis Induction qHTS against the NCATS CANVASS Library (AID 1347357)
# Outline: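 Cells seeded at 500/well in DMEM + 10% FBS. Compounds pinned, 11 concentrations. 18 h, 37 degrees C/5% CO2. Caspase-Glo 3/7 added, 15 min RT dark, luminescence read.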
# [11] = HPAF-II 12hr Apoptosis Induction qHTS against the NCATS CANVASS Library (AID 1347358)
# Outline: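 Twelve-hour compound exposure of HPAF-II cells in DMEM with 10% FBS, then luminescent Caspase-Glo 3/7 detection after 15 min at room temperature; doxorubicin control.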
# [12] = HEK293 24hr Apoptosis Induction qHTS against the NCATS CANVASS Library (AID 1347359)
# Outline: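 HEK293 cells (500/well, DMEM + 10% FBS) were exposed to compounds in an 11-point series for 24 hours at 37 degrees C, then caspase-3/7 activity was read by Caspase-Glo DEVD luciferase luminescence after 15 min.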
# [13] = HPAF-II 18hr Apoptosis Induction qHTS against the NCATS CANVASS Library (AID 1347360)
# Outline: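 Seed HPAF-II cells at 500/well in DMEM + 10% FBS, pin-transfer compounds, incubate 18 hours at 37 degrees C/5% CO2, add Caspase-Glo 3/7 reagent, wait 15 min, read luminescence.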
# [14] = HEK293 12hr Apoptosis Induction qHTS against the NCATS CANVASS Library (AID 1347361)
# Outline: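 Cells are seeded, dosed with an 11-point compound series and incubated 12 hours. Caspase-3/7 activity is detected by luminescent DEVD-substrate reagent after 15 minutes at room temperature.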
# [15] = test system: NAD(P)H diaphorase (Clostridium kluyveri); assay: Diaphorse counterscreen qHTS: Assay Interference Panel against the NCATS CANVASS Library (AID 1347362)
# Outline: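 Clostridium kluyveri diaphorase in PBS with 0.01% Tween-20 was preincubated 15 min at room temperature in the dark with compounds (11-point series). Resorufin fluorescence (ex 525/20, em 598/25) was read 5 min after adding resazurin/NADH.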
# [16] = molecular target: Luciferin 4-monooxygenase (Photinus pyralis) (UniProt P08659); assay: Firefly luciferase counterscreen qHTS: Assay Interference Panel against the NCATS CANVASS Library (AID 1347363)
# Outline: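 Purified P. pyralis luciferase was added to compounds (11-point series) preincubated 15 min at room temperature with substrate containing 0.013 mM D-luciferin and 0.013 mM ATP; luminescence was read after 5 min.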
# [17] = KB-8-5-11 Cancer Cell Toxicity qHTS against the NCATS CANVASS Library (AID 1347364)
# Outline: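 Luminescent ATP signal (CellTiter-Glo, 10 min at room temperature) measured cell survival of KB-8-5-11 after 72 hr compound treatment. For confirmation, the cells were also grown with 1uM tariquidar.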
# [18] = qHTS for ATAD5 Agonist screened against the NCATS CANVASS Library (AID 1347367)
# Outline: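 HEK293T-ATAD5 luc reporter; 2000 cells/well; 5hr settle; cpd 11-pt qHTS; 16hr 37C 5% CO2 dark; viability by CellTiter-Fluor (AFC fluorescence); then luciferase luminescence, 30min RT.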
# [19] = MCF7 Cancer Cell Toxicity qHTS against the NCATS CANVASS Library (AID 1347369)
# Outline: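 Cells seeded at 500/well, then compound pinned. Plates incubated 72 hr at 37C, 5% CO2. CellTiterGlo added; luminescence read.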
# [20] = qHTS for ATAD5 Antagonist screened against the NCATS CANVASS Library (AID 1347370)
# Outline: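 HEK293T-ATAD5 luc reporter, 2000 cells/well; 5hr attach; cpd + 10 uM 5-FUrd; 16hr 37C, 5% CO2. Readouts: CellTiter-Fluor fluorescence (1hr), then Amplite luciferase luminescence (30min RT).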
# [21] = molecular target: Nuclear receptor subfamily 1 group I member 3 (Homo sapiens) (UniProt Q14994); assay: qHTS for Constitutive Androstane Receptor (CAR) Antagonist screened against the NCATS CANVASS Library (AID 1347372)
# Outline: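 Cells were seeded and left 4hr to attach, then received compound at 11 concentrations and 50 nM CITCO. Following 24hr incubation, fluorescence viability and luciferase luminescence were read sequentially.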
# [22] = molecular target: Nuclear receptor subfamily 1 group I member 3 (Homo sapiens) (UniProt Q14994); assay: qHTS for Constitutive Androstane Receptor (CAR) Agonist screened against the NCATS CANVASS Library (AID 1347373)
# Outline: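 In an 11-point concentration series, compounds were incubated 24hr with HepG2 cells carrying hCAR and a CYP2B6-2.2kb reporter, with PK11195 at 1.5uM final. A CellTiter-Fluor viability read preceded the ONE-Glo luminescence read.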
# [23] = 10-beta competent E. coli microbial cell viability qHTS against the NCATS CANVASS Library (AID 1347376)
# Outline: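 Overnight 37C exposure of 10-beta E. coli (0.2 OD) to an 11-point concentration series; ATP-based luminescence after 20 min room-temperature reagent incubation; daunomycin as control.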
# [24] = qHTS for H2AX Agonists against the NCATS CANVASS Library (AID 1347378)
# Outline: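 CHO-K1, 1000 cells/well, o/n 37C; cpd several conc, 3 hr 37C, 0.76% DMSO; lyse 30 min RT; cryptate anti-pH2AX(S139) + d2 anti-H2AX, 24 hr RT; HTRF 665/620.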
# [25] = qHTS for Inflammasome Signaling Inhibitors: IL-1-beta AlphaLISA screen against the NCATS CANVASS Library (AID 1347379)
# Outline: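 THP-1, 1 hr compound pre-incubation, then LPS 250 ng/mL + ATP 1.25 mM (final); 16 hr total with compound; IL-1B AlphaLISA, ex 680/em 615 nm; 11-point qHTS, up to 57.5 uM final.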
# [26] = Inflammasome Signaling qHTS Counterscreen: IL-1-beta AlphaLISA counterscreen against the NCATS CANVASS Library (AID 1347381)
# Outline: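 Here, no cellular stimulation occurs; compounds in an 11-point series meet 4 pg purified IL-1-beta directly. Bead-based AlphaLISA detection follows (1 h acceptor/antibody, then 30 min donor, dark, room temperature), with excitation at 680 nm.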
# [27] = Cytotoxicity qHTS for assessment of Hepg2 cells membrane integrity screened against the NCATS CANVASS Library (AID 1347387)
# Outline: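 Membrane damage in HepG2 monolayers was estimated from released LDH, measured with CytoTox-ONE (ex 560/em 590 nm), after 5 hr treatment across 0.59 nM - 46 uM final.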
# [28] = qHTS for Activators of p53 Stress Response Pathway screened against the NCATS CANVASS Library (AID 1347388)
# Outline: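 p53RE-bla HCT-116 cells (4000/well) were plated 5 h at 37C, exposed to compounds for 16 h at 37C over an 11-point concentration series, then loaded with CCF4 for 2 h at room temperature; 460/530 nm emission ratio read.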
# [29] = qHTS assay for small molecule disruptors of mitochondrial membrane potential screened against the NCATS CANVASS Library (AID 1347389)
# Outline: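 Cells (HepG2) seeded the day before received compound or DMSO for 1 hr, then Mito-MPS dye for 30 min at 37C; emission at 590 nm over 535 nm gave the polarization signal.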
# [30] = Secretion counterscreen for inhibitors of the SERCaMP assay screened against the NCATS CANVASS Library (AID 1347390)
# Outline: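 SH-SY5Y-GLuc STOP cells; 4 h attach; cpds 0.001 - 77 uM (qHTS, 11 pts), 20 h 37C/5% CO2; coelenterazine in glow buffer; luminescence, 5 s exposure.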
# [31] = qHTS for activators of dead-cell proteases activity screened against the NCATS CANVASS Library (AID 1347392)
# Outline: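 Cytotoxicity in HepG2 cells was assessed by released protease cleaving AAF-aminoluciferin, with luminescence as signal. Exposure lasted 5 h at 37C across an 11-point series.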
# [32] = qHTS for inhibitors of Wild type Zika virus screened against the NCATS CANVASS Library (AID 1347396)
# Outline: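 Protection against wild-type Zika cytopathic effect is measured in African green monkey Vero 766 cells exposed to an 11-point compound series. Surviving cells are quantified by CellTiter Glo luminescence after 72 h.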
# [33] = Viability qHTS for inhibitors of the SERCaMP assay screened against the NCATS CANVASS Library (AID 1347400)
# Outline: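 Measures loss of viability in SERCaMP reporter SH-SY5Y cells treated for 48 h with compounds; luminescent ATP detection by CellTiter-Glo.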
# [34] = Redox Reaction Profiling qHTS: Assay Interference Panel against the NCATS CANVASS Library (AID 1347401)
# Outline: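 Quantitative HTS over an 11-point series was run in HEPES pH 7.3 with 50 mM NaCl, 200 uM DTT and 5 uM resazurin. Initial and 15-min resorufin fluorescence readings were taken.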
# [35] = qHTS for inhibitors of Rabies Virus screened against the NCATS CANVASS Library (AID 1347402; calls by dose curve)
# [36] = test system: Zika virus NS2B-NS3 protease (linked construct); assay: Primary screen NINDS Rhodamine qHTS for Zika virus inhibitors (AID 1347160)
# Outline: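 Enzyme (25 nM, linked NS2B-NS3) was preincubated 15 min with compound in 10 mM Tris-HCl pH 8.0, 0.01% Tween 20. Rhodamine110 substrate (1.5 microM) was then added and fluorescence read at start and after 15 min.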
# [37] = UWB1.289 Cancer Cell Toxicity qHTS against the NCATS CANVASS Library (AID 1347347)
# Outline: as §1
# [38] = qHTS for inhibitors of ER calcium dysfunction: SERCaMP assay screened against the NCATS CANVASS Library (AID 1347393)
# Outline: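 qHTS in SH-SY5Y reporter cells: 16 h compound pretreatment, 4 h thapsigargin, then secreted Gaussia luciferase measured by luminescence.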
# [39] = Vero-766 cells viability qHTS against the NCATS CANVASS Library: Counterscreen for Zika virus inhibition assay (AID 1347394)
# Outline: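 Vero 766, no virus; 1000 cells/well; o/n attach; cpd 11-pt; 72 h, 37C, 5% CO2; CTG luminescence; cell-free media wells = 100% inhibition.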
# Nuclear receptor subfamily 1 group I member 3 (Homo sapiens), sequence (Q14994 whole entry, looked up): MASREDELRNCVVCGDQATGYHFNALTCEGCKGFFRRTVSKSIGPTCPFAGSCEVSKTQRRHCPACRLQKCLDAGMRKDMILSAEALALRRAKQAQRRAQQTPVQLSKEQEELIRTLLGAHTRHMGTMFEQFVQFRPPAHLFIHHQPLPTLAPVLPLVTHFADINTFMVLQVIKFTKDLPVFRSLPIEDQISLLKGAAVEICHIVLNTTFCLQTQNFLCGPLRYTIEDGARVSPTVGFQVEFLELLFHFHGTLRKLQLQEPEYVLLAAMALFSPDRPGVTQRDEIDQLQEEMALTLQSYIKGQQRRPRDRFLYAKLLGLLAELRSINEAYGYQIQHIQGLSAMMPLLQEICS
# Luciferin 4-monooxygenase (Photinus pyralis), sequence (P08659 whole entry, looked up): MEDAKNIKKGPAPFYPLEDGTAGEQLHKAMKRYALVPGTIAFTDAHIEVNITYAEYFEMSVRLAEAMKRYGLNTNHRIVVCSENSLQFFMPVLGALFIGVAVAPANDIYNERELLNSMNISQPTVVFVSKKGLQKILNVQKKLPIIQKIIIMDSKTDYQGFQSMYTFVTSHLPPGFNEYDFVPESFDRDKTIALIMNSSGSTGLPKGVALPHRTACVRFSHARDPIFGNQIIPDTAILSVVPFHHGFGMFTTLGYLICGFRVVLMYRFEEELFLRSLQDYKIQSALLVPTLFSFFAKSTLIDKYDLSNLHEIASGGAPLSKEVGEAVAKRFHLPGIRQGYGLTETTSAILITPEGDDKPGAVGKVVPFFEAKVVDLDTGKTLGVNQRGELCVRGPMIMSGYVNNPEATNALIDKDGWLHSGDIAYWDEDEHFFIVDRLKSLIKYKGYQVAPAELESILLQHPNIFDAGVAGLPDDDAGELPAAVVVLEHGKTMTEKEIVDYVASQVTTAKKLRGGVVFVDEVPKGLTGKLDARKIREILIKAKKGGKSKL
smiles,measurement,setting,value
CC=C1CN(C=O)[C@H]2C[C@@H]1[C@@H](C(=O)OC)[C@@]13CCOC21Nc1ccccc13 (some centres not stated),Potency,[1],inactive
same,Potency,[2],inactive
same,Potency,[3],inactive
same,Potency,[4],inactive
same,Potency,[5],inactive
same,Potency,[6],inactive
same,Potency,[7],inactive
same,Potency,[8],inactive
same,outcome,[9],inactive
same,Potency,[10],inactive
same,outcome,[11],inactive
same,Potency,[12],inactive
same,outcome,[13],inactive
same,Potency,[14],inactive
same,outcome,[15],inactive
same,outcome,[16],inactive
same,Potency,[17],inactive
same,Potency,[18],inactive
same,Potency,[19],inactive
same,Potency,[20],inactive
same,Potency,[21],inactive
same,outcome,[22],inactive
same,outcome,[23],inactive
same,Potency,[24],inactive
same,Potency,[25],inactive
same,outcome,[26],inactive
same,outcome,[27],inactive
same,Potency,[28],inactive
same,Potency,[29],inactive
same,Potency,[30],inactive
same,Potency,[31],inactive
same,Potency,[32],inactive
same,Potency,[33],inactive
same,Potency,[34],inactive
same,outcome,[35],inactive
CC1=CC(=O)C2=C(C)C[C@H](O)[C@@H]3[C@H](OC(=O)[C@@H]3C)[C@@H]12,Potency,[36],49.3 µM (active)
same,Potency,[1],inactive
same,Potency,[2],inactive
same,Potency,[37],inactive
same,Potency,[3],inactive
same,Potency,[4],inactive
same,Potency,[5],inactive
same,Potency,[6],inactive
same,Potency,[8],inactive
same,outcome,[9],inactive
same,Potency,[10],inactive
same,outcome,[11],inactive
same,Potency,[12],inactive
same,outcome,[13],inactive
same,Potency,[14],inactive
same,outcome,[15],inactive
same,outcome,[16],inactive
same,Potency,[17],inactive
same,Potency,[18],inactive
same,Potency,[19],inactive
same,Potency,[20],inactive
same,Potency,[21],inactive
same,outcome,[22],inactive
same,outcome,[23],inactive
same,Potency,[24],inactive
same,outcome,[26],inactive
same,outcome,[27],inactive
same,Potency,[28],inactive
same,Potency,[29],inactive
same,Potency,[30],inactive
same,Potency,[31],inactive
same,Potency,[38],34.3 µM (active)
same,Potency,[39],inactive
same,Potency,[32],inactive
same,Potency,[33],inactive
same,Potency,[34],inactive
same,outcome,[35],inactive
